The nature of test [1]: compounds binding Alexa647 anti-His antibody – biochemical, small-molecule microarray, 635 nm fluorescence, artefact control for SMM control protein annotation, primary screen (AID 1128).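 Also: score merges feature fluorescence with signal-to-noise for each printed compound spot.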 As to conditions: higher = more signal.
Test [2] deals with Human papillomavirus type 1a E7 protein (residues 1-88). Put plainly: HPV1a E7 small-molecule binders, primary screen, biochemical, small-molecule microarray, residues 1-88, 635 nm (AID 1129). As to conditions: small-molecule microarray binding, fluorescence 635 nm; higher = more signal.
For test [3], the target named is Focal adhesion kinase 1 (Homo sapiens) (UniProt Q05397). Put plainly: PTK2 protein binding on printed compound slides – biochemical, small-molecule microarray, 635/667 nm fluorescence, BSA, DTT, primary screen (AID 1130).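 Also: composite of spot emission at 667 nm and signal to noise over triplicate slides.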 Conditions: 635 nm fluorescence, higher = more signal.
Chain of Focal adhesion kinase 1 (Homo sapiens) (Q05397 whole entry, looked up): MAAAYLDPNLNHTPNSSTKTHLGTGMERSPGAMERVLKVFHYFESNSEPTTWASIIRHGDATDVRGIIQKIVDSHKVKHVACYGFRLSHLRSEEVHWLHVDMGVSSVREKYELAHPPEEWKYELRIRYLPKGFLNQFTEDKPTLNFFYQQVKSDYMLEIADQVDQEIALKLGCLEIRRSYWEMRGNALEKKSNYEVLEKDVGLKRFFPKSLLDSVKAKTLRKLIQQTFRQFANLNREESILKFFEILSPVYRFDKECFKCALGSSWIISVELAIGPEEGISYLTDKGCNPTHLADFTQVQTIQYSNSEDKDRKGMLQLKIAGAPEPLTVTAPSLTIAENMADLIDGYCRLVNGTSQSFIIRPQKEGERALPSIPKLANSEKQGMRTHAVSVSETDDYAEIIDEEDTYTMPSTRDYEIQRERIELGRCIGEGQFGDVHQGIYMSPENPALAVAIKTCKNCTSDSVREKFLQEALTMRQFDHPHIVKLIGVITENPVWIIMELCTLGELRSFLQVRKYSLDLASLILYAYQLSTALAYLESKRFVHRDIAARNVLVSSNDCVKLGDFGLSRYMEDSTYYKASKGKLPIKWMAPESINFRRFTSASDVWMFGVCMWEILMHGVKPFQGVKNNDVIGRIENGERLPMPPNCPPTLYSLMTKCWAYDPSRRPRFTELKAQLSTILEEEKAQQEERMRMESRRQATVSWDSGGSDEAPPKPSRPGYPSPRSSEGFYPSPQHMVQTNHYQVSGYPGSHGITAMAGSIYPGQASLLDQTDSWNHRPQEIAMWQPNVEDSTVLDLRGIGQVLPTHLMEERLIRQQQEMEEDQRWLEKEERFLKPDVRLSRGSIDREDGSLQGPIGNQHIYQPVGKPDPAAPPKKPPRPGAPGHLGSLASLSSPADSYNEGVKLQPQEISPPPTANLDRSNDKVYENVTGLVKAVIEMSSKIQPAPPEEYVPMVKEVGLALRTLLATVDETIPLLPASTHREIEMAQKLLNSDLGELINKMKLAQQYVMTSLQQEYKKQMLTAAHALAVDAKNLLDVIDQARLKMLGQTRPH
The subject of test [4] is Fibrinogen (Alexa647-labelled). Put plainly: Alexa647-fibrinogen binding to printed small molecules – biochemical, small-molecule microarray, 635/667 nm fluorescence, artefact control for SMM control-protein annotation, profiling panel (AID 1131).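 Also: z-score merges 667 nm fluorescence with per-spot signal-to-noise over triplicate slides.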 As to conditions: fibrinogen-A647 binding fluorescence, higher = more signal.
The target of test [5] is Follistatin (Homo sapiens) (UniProt P19883). Put plainly: FST protein binding to printed compounds – biochemical, small-molecule microarray, 635/667 nm fluorescence, primary screen (AID 1132). Conditions: 635 nm fluorescence, higher = more signal.
Chain of Follistatin (Homo sapiens) (P19883 whole entry, looked up): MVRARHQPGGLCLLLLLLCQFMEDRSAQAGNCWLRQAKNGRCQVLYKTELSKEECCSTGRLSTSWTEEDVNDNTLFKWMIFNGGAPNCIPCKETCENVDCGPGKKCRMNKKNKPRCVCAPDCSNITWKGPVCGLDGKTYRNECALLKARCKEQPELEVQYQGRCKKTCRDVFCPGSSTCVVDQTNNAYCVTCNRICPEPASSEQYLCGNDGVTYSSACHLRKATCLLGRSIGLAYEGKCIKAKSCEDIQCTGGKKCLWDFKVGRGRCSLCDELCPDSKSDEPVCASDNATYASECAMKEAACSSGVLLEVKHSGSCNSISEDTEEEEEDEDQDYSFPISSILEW
For test [6], the target named is Fibroblast growth factor 2 (Homo sapiens) (UniProt P09038). Put plainly: basic fibroblast growth factor binding to printed compounds – biochemical, small-molecule microarray, 635/667 nm fluorescence, primary screen (AID 1133). As to conditions: FGF2, fluorescence 635/667, higher = more signal.
Chain of Fibroblast growth factor 2 (Homo sapiens) (P09038 whole entry, looked up): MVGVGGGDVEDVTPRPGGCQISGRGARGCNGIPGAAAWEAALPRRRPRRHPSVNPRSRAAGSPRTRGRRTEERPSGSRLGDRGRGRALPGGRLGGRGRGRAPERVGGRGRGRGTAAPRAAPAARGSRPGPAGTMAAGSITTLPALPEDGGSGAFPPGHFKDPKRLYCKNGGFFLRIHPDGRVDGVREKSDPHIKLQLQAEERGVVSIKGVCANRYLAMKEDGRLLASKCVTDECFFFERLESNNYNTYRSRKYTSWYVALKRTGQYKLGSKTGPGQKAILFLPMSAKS
The nature of test [7]: JC-1 mitochondrial potential readout, lung cancer cells – cell-based, A549, JC-1 fluorescence, basal, 24 h, 100 nL, profiling panel (AID 1138).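 Also: A549 lung adenocarcinoma cells under basal conditions with no added stimulus; test concentration not given here.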 As to conditions: higher = more signal.
For test [8], the system named is Lefty1. Description: Lefty1 protein binding to printed compounds – biochemical, small-molecule microarray, 635/667 nm fluorescence, primary screen (AID 1139). Conditions: fluorescence 635/667, higher = more signal.
Test [9] deals with wheat germ agglutinin (Triticum aestivum), Alexa647-labelled. Description: Alexa647-WGA lectin binding to printed small molecules – biochemical, small-molecule microarray, 635/667 nm fluorescence, artefact control for SMM control-protein annotation, profiling panel (AID 1140).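 Also: score merges 667 nm feature emission with signal to noise over triplicate slides.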 Conditions: WGA-A647 binding, 635 nm fluorescence, higher = more signal.
For test [10], the target named is Luciferin 4-monooxygenase (Photinus pyralis) (UniProt P08659). Put plainly: inhibition of purified Photinus pyralis luciferase – biochemical, luminescence, purified enzyme, 2006 set, primary screen (AID 1141).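 Also: cell-free assay with purified firefly luciferase at 100 ng per well in PBS; test concentration not given here.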 As to conditions: purified firefly luciferase, SteadyGlo luminescence, 30 min; higher = more signal, called active from +8 up or from −8 down.
Chain of Luciferin 4-monooxygenase (Photinus pyralis) (P08659 whole entry, looked up): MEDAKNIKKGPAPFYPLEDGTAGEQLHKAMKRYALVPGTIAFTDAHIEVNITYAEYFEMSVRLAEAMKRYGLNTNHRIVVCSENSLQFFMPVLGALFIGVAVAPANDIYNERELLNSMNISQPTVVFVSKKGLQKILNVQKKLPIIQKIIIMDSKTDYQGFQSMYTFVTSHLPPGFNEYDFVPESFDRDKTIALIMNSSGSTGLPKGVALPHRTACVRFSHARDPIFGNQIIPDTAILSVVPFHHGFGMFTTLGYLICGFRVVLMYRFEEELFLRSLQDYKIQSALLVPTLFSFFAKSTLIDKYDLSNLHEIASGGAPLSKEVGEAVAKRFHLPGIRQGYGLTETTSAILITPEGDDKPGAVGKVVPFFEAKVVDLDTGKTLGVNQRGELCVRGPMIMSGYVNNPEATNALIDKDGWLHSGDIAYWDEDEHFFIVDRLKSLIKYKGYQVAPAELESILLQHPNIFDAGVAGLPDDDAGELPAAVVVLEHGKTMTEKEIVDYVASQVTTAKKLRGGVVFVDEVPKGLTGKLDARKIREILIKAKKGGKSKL
Test [11] relates to Wnt5a (protein binding on small-molecule microarray). Put plainly: small molecules binding Wnt5a protein – biophysical, small-molecule microarray, 635/667 nm fluorescence, primary screen (AID 1142).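 Also: fluorescence read at 667 nm with signal to noise per printed feature.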 Conditions: 635 nm fluorescence, higher = more signal.
The nature of test [12]: ATP-based viability of Huh7 replicon cells – cell-based, CellTiter-Glo luminescence, basal, 48 h, cytotoxicity control for HCV replication inhibitor project, primary screen (AID 1143).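 Also: Huh7 hepatoma cells carrying a hepatitis C replication reporter with no stimulus; test concentration not given here.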 As to conditions: higher = more signal, called active from +8 up or from −8 down. On the technique in general: Replicon systems follow genome replication, usually without infectious particles.

Test [13] in a line: Pseudomonas biofilm growth suppression – PAO1 strain, BacTiter-Glo luminescence, LB-PBS, primary screen (AID 1144). As to conditions: P. aeruginosa PAO1 biofilm, 12 h, higher = more signal.
Test [14] in a line: basal CRE-LacZ reporter activity in PC12 – cell-based, unstimulated, primary screen (AID 1145). As to conditions: no forskolin, luminescence, 4.5 h, higher = more signal, called active from +8 up or from −8 down.
Test [15] can be described thus: forskolin-driven CRE-LacZ activity in PC12 – cell-based, CRE-LacZ reporter, forskolin-stimulated, primary screen (AID 1146).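 Also: PC12 cells with 6xCRE LacZ reporter stimulated by forskolin 10 µM; beta-galactosidase reporter signal reflecting CREB driven transcription.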 As to conditions: luminescence, 4.5 h, higher = more signal, called active from +8 up or from −8 down.
The target in test [16] is Streptavidin (Streptomyces avidinii) (UniProt P22629). Description: compounds binding control protein streptavidin – biophysical, small-molecule microarray, 635/667 nm fluorescence, artefact control for SMM compound annotation, primary screen (AID 1147).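 Also: signal reflects streptavidin binding to arrayed compounds as a control protein.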 As to conditions: higher = more signal.
Chain of Streptavidin (Streptomyces avidinii) (P22629 whole entry, looked up): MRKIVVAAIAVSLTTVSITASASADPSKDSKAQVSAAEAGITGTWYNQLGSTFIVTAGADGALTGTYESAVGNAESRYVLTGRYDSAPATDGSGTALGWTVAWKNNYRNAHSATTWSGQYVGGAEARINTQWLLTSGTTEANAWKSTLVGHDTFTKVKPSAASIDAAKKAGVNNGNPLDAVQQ
Test [17] is described as follows: probe aInhba binding on compound microarray – biochemical, small-molecule microarray, 635/667 nm fluorescence, primary screen (AID 1148).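 Also: score merges 667nm spot fluorescence with signal-to-noise for antibody binding to printed compounds.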 As to conditions: higher = more signal.
For test [18], the target named is Torsin-1A (Homo sapiens) (UniProt O14656). Description: TOR1A wild-type binding on microarray – cell lysate, small-molecule microarray, lysate, 635/667 nm, primary screen (AID 1149). As to conditions: COS7 hTOR1A-WT lysate, 635 nm fluorescence, higher = more signal.
Chain of Torsin-1A (Homo sapiens) (O14656 whole entry, looked up): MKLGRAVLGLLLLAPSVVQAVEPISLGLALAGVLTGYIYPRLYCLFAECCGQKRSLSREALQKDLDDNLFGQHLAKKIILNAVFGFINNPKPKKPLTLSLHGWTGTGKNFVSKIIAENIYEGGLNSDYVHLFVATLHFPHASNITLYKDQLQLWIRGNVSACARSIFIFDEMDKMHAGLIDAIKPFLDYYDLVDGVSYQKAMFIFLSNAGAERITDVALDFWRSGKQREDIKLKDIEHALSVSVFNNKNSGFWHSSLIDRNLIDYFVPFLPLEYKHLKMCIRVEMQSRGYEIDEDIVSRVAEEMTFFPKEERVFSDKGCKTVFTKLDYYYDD
Test [19] has the same target. Description: torsin A mutant lysate binding on microarrays – cell lysate, small-molecule microarray, COS7 lysate, 635/667 nm fluorescence, primary screen (AID 1150).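 Also: score pools 667 nm emission and signal to noise measuring lysate protein binding.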 As to conditions: COS7 hTOR1A mutant lysate, 635 nm fluorescence, higher = more signal.
Test [20] has as its system Sonic hedgehog protein (Shh). Description: Sonic hedgehog microarray binding compounds – biochemical, small-molecule microarray, 635/667 nm fluorescence, primary screen (AID 1151).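 Also: Shh protein binding to compounds spotted on small-molecule microarray slides; score combines spot fluorescence intensity with signal-to-noise across triplicate slides.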 As to conditions: 635 nm fluorescence, higher = more signal.

The structures appear in SMILES notation. Active and inactive are the calls of the source. Unless noted, no rule for the calls is given here.

Regarding `C=CCOC(=O)[C@@H]1[C@H]2C(=O)O[C@H](c3ccccc3)[C@H](c3ccccc3)N2[C@H](c2ccc(OCCOC(=O)[C@H]3C[C@H]4C(=O)N[C@@H](CCCCNC(C)=O)C(=O)N4[C@H]3c3ccc(O)cc3)cc2)[C@@]12C(=O)Nc1ccc(I)cc12`, the composite z-score in [1] is 1.21; in test [2], 0.894; in test [3], -0.145; in test [4] it was 0.852; in [5], 1.08; in test [6], 1.7. Moreover, the composite z-score in [8] is 1.08; in test [9], 0.115; in [11], 0.728; in test [16], 0.0984; in [17], 0.0073; in test [18], 1.32. Further, the composite z-score in test [19] was 1.29; in [20] it was 2.07. In addition, the z-score in test [7] was -0.815; in [10], -0.608 (inactive); in [12], -0.317 (inactive); in test [13] it was 0.645 (inactive); in test [14], 0.549 (inactive); in test [15], 0.906 (inactive).
As for `COc1ccc([Si](C)(C)[C@@H]2[C@@H](CC(=O)N(CCO)Cc3ccccc3)O[C@]3(C(=O)N(Cc4cccc(N5CCC5=O)c4)c4ccccc43)[C@H]2C)cc1`, the composite z-score in test [1] is 0.863; in [2], 1.1; in test [3], 0.545; in test [4], -0.0806; in test [5] it was 1.3; in [6], 1.4. Also, the composite z-score in [8] was 1.49; in [9] it was 0.163; in test [11] it was 0.0348; in [16], -0.287; in test [17], 0.0301; in [18], 0.0525. Further, the values for the composite z-score in [19] and in [20] were -0.009 and 1.81, respectively. For the same compound, the z-score in test [7] was -0.282; in [10], 0.352 (inactive); in test [12], -5.72 (inactive); in test [13], 0.765 (inactive); in test [14], 0.236 (inactive); in test [15], 0.398 (inactive).
For the compound `CCOC(=O)C1=CCC(c2cccc3ccccc23)N(S(=O)(=O)c2ccc(C)cc2)C1` (stereo not given), the composite z-score was 0.206 in [1]; 1.17 in [2]; 1.02 in [3]; 0.928 in test [4]; 0.825 in test [5]; -0.509 in test [6]. Besides, the composite z-score in [8] was found to be 0.052; in test [9], 0.697; in test [11] it was 0.204; in test [16], 1.12; in [17], 0.201; in [18], 0.334. The composite z-score was 0.216 in [19] and -0.717 in test [20]. The z-score in [7] is 2.43; in [10], 1.72 (inactive); in test [12] it was -3.85 (inactive); in [13], 0.00942 (inactive); in test [14], -0.826 (inactive); in test [15], -0.0663 (inactive).
In the case of `C[N+](C)(C)CCCCNC(=O)[C@H]1C[C@H]2C(=O)NCC(=O)N2[C@H]1c1cccc(OCCO)c1`, the composite z-score was 2.81 in test [1]; 0.279 in test [2]; -0.0181 in [3]; -0.0364 in test [4]; 1.49 in test [5]; 1.9 in test [6]. For the same compound, the composite z-score in test [8] is 1.71; in [9] it was 0.399; in [11], 0.668; in test [16] it was 0.0924; in test [17] it was -0.0044; in [18], 1.21. The results for the composite z-score in test [19] and in test [20] were 0.961 and 2.17, respectively. The z-score is -0.776 in [7]; -0.162 (inactive) in test [10]; 0.148 (inactive) in [12]; -0.722 (inactive) in [13]; 0.419 (inactive) in [14]; -0.153 (inactive) in test [15].
On to `CC(c1ccccc1)C(O)C1C=CC2C(=O)N(C)C(=O)C2N1N(c1ccccc1)c1ccccc1` (stereo not given), for which the composite z-score in test [1] is 0.69; in test [2], 0.919; in [3] it was 0.467; in test [4] it was 0.948; in test [5], -0.19; in test [6] it was -0.377. Besides, the composite z-score is -0.617 in test [8]; 1.18 in test [9]; 0.156 in test [11]; 0.377 in test [16]; 0.153 in test [17]; 0.18 in [18]. For the same compound, the composite z-score in test [19] was 0.426; in test [20], -0.586. Also, the z-score in [7] was 0.755; in test [10], -0.273 (inactive); in test [12], 0.066 (inactive); in test [13] it was -0.131 (inactive); in [14], 0.443 (inactive); in [15], 0.696 (inactive).

Source of the values: PubChem BioAssay.
